# Assay results from PubChem BioAssay AID618 (Sanford-Burnham Center for Chemical Genomics, 2007).
# Out of some 87,000 compounds screened, about 540 (0.62%) were called active. How the calls were made is not given here. This excerpt belongs to a sample that is enriched for actives. Entries with a potency or affinity are not part of this list.
# Assay: MT1-MMP gene expression reporter suppression – cell-based, luciferase reporter, luminescence (AID 618);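 further: actives suppress MT1-MMP promoter-driven transcription so potencies describe inhibitors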
# Settings: MT1-MMP promoter luciferase reporter cells
row,SMILES,outcome
1,Cc1ccc2ccccc2c1COC(=O)c1nonc1N,inactive
2,COc1cc(OC)cc(C(=O)Nc2nc3ccccc3[nH]2)c1,inactive
3,CC1=C(C(=O)OCc2ccccc2)C(c2ccco2)C2=C(CC(C)(C)CC2=O)N1 (centres undefined),inactive
4,CCOC(=O)c1c(N)sc(C(=O)Nc2ccc3c(c2)OCO3)c1C,active
5,Cc1ccn(Cc2n[nH]c(=S)n2Cc2ccccc2)n1,inactive
6,Clc1cccc(-c2nc(-c3ccccn3)no2)c1,active
7,O=C(CCc1ccccc1)c1ccc2c(c1)OCCCO2,inactive
8,Cc1cccc(-n2ncc3c(N4CCC5(CC4)OCCO5)ncnc32)c1,inactive
9,COc1ccc(-c2cc3nc4n(c(=O)c3s2)CCC4)cc1,active
10,CC(C)c1ccc2oc(-c3cc(N)ccc3O)nc2c1,inactive
11,O=C(CCCOc1ccc(Cl)cc1Cl)N1CCN(c2ccccn2)CC1,inactive
12,CCOC(=O)c1ccccc1NC(=O)CN(c1ccccc1C)S(C)(=O)=O,inactive
13,O=C(Nc1ccccc1)NC1CC2CCC(C1)N2Cc1nnnn1Cc1ccc2c(c1)OCO2 (centres undefined),inactive
14,COc1cc(C)c(-c2cc(C(=O)O)c(C)o2)cc1C(C)C,inactive
15,Nc1nc(-c2cccc(Br)c2)cs1,inactive
16,O=C(CSC1=NCCS1)N1CCOCC1,inactive
17,COc1cc(NC(=O)CSc2ncnc3c2cnn3Cc2ccccc2)cc(OC)c1,inactive
18,CC(=O)NCCOc1cccc(OCCNC(C)=O)c1,inactive
19,Cc1ccc(NC(=O)c2c(C)nc(Nc3nc4ccccc4o3)nc2C)cc1,inactive
20,COCCn1cc(C(=O)NCCCN2CCC(C)CC2)c2c3ccccc3n(C)c2c1=O,inactive

row,SMILES,outcome
1,O=C(c1cccs1)N1CCc2ccccc21,inactive
2,Cc1ccc(C(=O)NNS(=O)(=O)c2ccccc2[N+](=O)[O-])cc1,inactive
3,Cc1oc(-c2ccc3c(c2)OCCO3)cc1C(=O)NC(CCC(=O)O)C(=O)O (centres undefined),inactive
4,CC[C@]1(O)CC2CN(CCc3c([nH]c4ccccc34)[C@@](C(=O)OC)(c3cc4c(cc3OC)N(C=O)[C@H]3[C@@](O)(C(=O)OC)[C@H](OC(C)=O)[C@]5(CC)C=CCN6CC[C@]43[C@@H]65)C2)C1 (some centres undefined),active
5,O=C1c2ccccc2C(=O)C1c1ccncc1,inactive
6,Clc1ccc(-c2nc3n(n2)Cc2ccccc2-3)cc1,inactive
7,Cc1c(C(=O)Nc2ccccn2)oc2ccccc12,inactive
8,CN(C)c1ccc(NC(=O)CN2CCC(C(=O)c3ccc(F)cc3)CC2)cc1,inactive
9,O=C(NCC(c1cccnc1)N1CCOCC1)c1ccc2c(c1)OCO2 (centres undefined),inactive
10,Cc1ccc(NC2=C/C(=N\S(=O)(=O)c3cccs3)c3ccccc3C2=O)c(C)c1,inactive
11,COc1ccc(NS(=O)(=O)c2cc(C)ccc2NC(=O)c2cc(C)oc2C)cc1,active
12,Cc1ccc(Nc2cc(C)nn2-c2nc(C)cc(C)n2)cc1,inactive
13,COc1ccc(CCN(C(=O)c2ccccc2)C2=CC3CCC(C2)N3C)cc1OC (centres undefined),inactive
14,COC(=O)CSc1nnc(-c2ccncc2)o1,inactive
15,Cc1cc(C(=O)CSc2nc3ccccc3[nH]2)c(C)n1C,inactive
16,CC1(C)N(OCc2ccccc2)C(=O)C(=O)N(OCc2ccccc2)C1(C)C,inactive
17,Cc1cc(NC(=O)CSc2nc(C(C)C)nc3sc4c(c23)CCCC4)no1,inactive
18,O=C(c1ccc2snnc2c1)N1CCOCC1,inactive
19,CCC1Oc2ccccc2N(CC(=O)Nc2ccc(OC)cc2OC)C1=O (centres undefined),inactive
20,Nc1nonc1C(=O)NCCNCc1ccccc1OCc1ccccc1F,inactive

row,SMILES,outcome
1,Cc1nnc2sc(-c3ccc(NC(=O)c4cccnc4)cc3)nn12,inactive
2,C=CCn1c(=O)c2ccccc2n2c(SCc3csc(-c4ccccc4)n3)nnc12,inactive
3,Cc1nc(SCC(=O)NC2CCCC2)[nH]c(=O)c1Cc1ccccc1,inactive
4,Cc1cccc(-n2nnnc2SC(C)C(=O)NCCC2=CCCCC2)c1 (centres undefined),inactive
5,CCOc1ccc(OCc2ccc(C(=O)Nc3cccc(C)n3)o2)cc1,inactive
6,Nc1ccc(Br)c2c1C(=O)c1ccccc1C2=O,inactive
7,O=C1CCC([N+](=O)[O-])C(c2ccccc2Cl)N1 (centres undefined),inactive
8,CCCOC(=O)c1[nH]c2c(c1C)C(=O)CC(c1ccc(OC)c(OC)c1)C2 (centres undefined),inactive
9,Clc1ccc(-c2nnc(-c3ccccc3)o2)c(Cl)c1,inactive
10,COc1cccc(NC(=O)C(=O)N2CCOCC2)c1,inactive
11,CCOc1nc(NC2CCCCC2)nc(NC(C)(C)C)n1,inactive
12,COc1cccc2cc(C(C)=O)c(=O)oc12,inactive
13,Cc1ccc(-c2cc(C(=O)N/N=C/c3ccco3)[nH]n2)cc1,inactive
14,Cc1ccc(CS(=O)(=O)CCC(=O)NCc2ccc3c(c2)OCO3)cc1,inactive
15,Cc1cnc(NC(=O)COc2ccccc2Cl)s1,active
16,Cc1ccc(Cn2c(-n3nc(C)cc3C)nc3c2c(=O)[nH]c(=O)n3C)cc1,inactive
17,CCOC(=O)c1[nH]c(C)c(C(=O)Nc2ccccc2F)c1C,inactive
18,COc1ccccc1NC(=O)CSc1nnnn1-c1ccc(C)cc1,inactive
19,N#CCc1nc2n(n1)Cc1ccccc1-2,inactive
